PubChem BioAssay (NCATS)
Records with an inconclusive call do not appear. The source made the active and inactive calls. The call rests on the fitted dose curve; in most records, active means well fitted inhibition curve with a large enough effect; inconclusive means small, poorly fitted or top-dose-only effect; inactive means flat fitted curve, though single readings scatter.

Key:
Assay in all cases: qHTS profiling for inhibitors of Plasmodium falciparum proliferation (AID 504749); further: nearly all actives have a fitted effect of over 60% in size
Settings in all cases: P. falciparum in erythrocytes, SYBR Green DNA, 72 h; series mostly up to 28.7 µM
CP265 = test system: CP265
How it was run: (§1)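 SYBR Green fluorescence (ex 485 nm, em 535 nm) reports parasite DNA after 72 h compound exposure of infected red cells at 0.3% parasitemia, 2.5% hematocrit; signal normalized to 0.29 uM artemisinin and vehicle wells.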

CP266 = test system: CP266
How it was run: as §1

CP268 = test system: CP268
How it was run: as §1

CP269 = test system: CP269
How it was run: as §1

CP286 = test system: CP286
How it was run: as §1

CP291 = test system: CP291
How it was run: as §1

CP297 = test system: CP297
How it was run: as §1

CP305 = test system: CP305
How it was run: as §1

CP315 = test system: CP315
How it was run: as §1

CP325 = test system: CP325
How it was run: as §1

CP329 = test system: CP329
How it was run: as §1

CP335 = test system: CP335
How it was run: as §1

DFO2036 = test system: DFO2036
How it was run: as §1

DIV14 = test system: DIV14
How it was run: as §1

DIV17 = test system: DIV17
How it was run: as §1

DIV30 = test system: DIV30
How it was run: as §1

Dd2 = test system: Dd2
How it was run: as §1

ECU = test system: ECU
How it was run: as §1

FAB9 = test system: FAB9
How it was run: as §1

GB4 = test system: GB4
How it was run: as §1

Measured: Potency

CCCCCCCCCCCCCCCCO
inactive: CP265 | CP266 | CP268 | CP269 | CP286 | CP291 | CP297 | CP305 | CP315 | CP325 | CP329 | CP335 | DFO2036 | DIV14 | DIV17 | DIV30 | Dd2 | ECU | FAB9 | GB4

Nc1ccc(S(=O)(=O)Nc2cnc3ccccc3n2)cc1
inactive: CP265 | CP266 | CP268 | CP269 | CP286 | CP291 | CP297 | CP305 | CP315 | CP325 | CP329 | CP335 | DFO2036 | DIV14 | DIV17 | DIV30 | Dd2 | ECU | FAB9 | GB4

NC(=O)c1ccccc1O
inactive: CP265 | CP266 | CP268 | CP269 | CP286 | CP291 | CP297 | CP305 | CP315 | CP325 | CP329 | CP335 | DFO2036 | DIV14 | DIV17 | DIV30 | Dd2 | ECU | FAB9 | GB4

CCN(CC)CCNC(=O)COc1ccc(OC)cc1
inactive: CP265 | CP266 | CP268 | CP269 | CP286 | CP291 | CP297 | CP305 | CP315 | CP325 | CP329 | CP335 | DFO2036 | DIV14 | DIV17 | DIV30 | Dd2 | ECU | FAB9

CCCCCCCC/C=C\CCCCCCCCN
inactive: CP265 | CP266 | CP268 | CP269 | CP286 | CP291 | CP297 | CP305 | CP315 | CP325 | CP329 | CP335 | DFO2036 | DIV14 | DIV17 | DIV30 | Dd2 | ECU | FAB9 | GB4

O=C(O)Cc1csc(-c2ccc(Cl)cc2)n1
inactive: CP265 | CP266 | CP268 | CP269 | CP286 | CP291 | CP297 | CP305 | CP315 | CP325 | CP329 | CP335 | DFO2036 | DIV14 | DIV17 | DIV30 | Dd2 | ECU | FAB9 | GB4

CCCCNC(=O)NS(=O)(=O)c1ccc(N)cc1
inactive: CP265 | CP266 | CP268 | CP269 | CP286 | CP291 | CP297 | CP305 | CP315 | CP325 | CP329 | CP335 | DFO2036 | DIV14 | DIV17 | DIV30 | Dd2 | ECU | FAB9 | GB4

CCOC(=O)c1ccc(N)cc1
inactive: CP265 | CP266 | CP268 | CP269 | CP286 | CP291 | CP297 | CP305 | CP315 | CP325 | CP329 | CP335 | DFO2036 | DIV14 | DIV17 | DIV30 | Dd2 | ECU | FAB9 | GB4

Nc1nc(N)c(-c2ccccc2)s1
inactive: CP265 | CP266 | CP268 | CP269 | CP286 | CP291 | CP297 | CP305 | CP315 | CP325 | CP329 | CP335 | DFO2036 | DIV14 | DIV17 | DIV30 | Dd2 | ECU | FAB9 | GB4

NC(=S)N/N=C/c1cccnc1
inactive: CP265 | CP266 | CP268 | CP269 | CP286 | CP291 | CP297 | CP305 | CP315 | CP325 | CP329 | CP335 | DFO2036 | DIV14 | DIV17 | DIV30 | Dd2 | ECU | FAB9 | GB4

COc1ccc(/C=N/NC(=O)c2ccncc2)cc1OC
inactive: CP265 | CP266 | CP268 | CP269 | CP286 | CP291 | CP297 | CP305 | CP315 | CP325 | CP329 | CP335 | DFO2036 | DIV14 | DIV17 | DIV30 | Dd2 | ECU | FAB9 | GB4

CC(=O)NO
inactive: CP265 | CP266 | CP268 | CP269 | CP286 | CP291 | CP297 | CP305 | CP315 | CP325 | CP329 | CP335 | DFO2036 | DIV14 | DIV17 | DIV30 | Dd2 | ECU | FAB9 | GB4

COc1ccc(-c2cc(C(F)F)nn2-c2ccc(S(N)(=O)=O)cc2)cc1F
inactive: CP265 | CP266 | CP268 | CP269 | CP286 | CP291 | CP297 | CP305 | CP315 | CP325 | CP329 | CP335 | DFO2036 | DIV14 | DIV17 | DIV30 | Dd2 | ECU | FAB9 | GB4

Cl/C(=C\n1cncn1)c1ccc(Cl)cc1Cl
inactive: CP265 | CP266 | CP268 | CP269 | CP286 | CP291 | CP297 | CP305 | CP315 | CP325 | CP329 | CP335 | DFO2036 | DIV14 | DIV17 | DIV30 | Dd2 | ECU | FAB9 | GB4
